Experimental data published in PubChem BioAssay (NCATS).
Where “and” joins values, the source holds several entries; their conditions need not be identical. Equal values may be shown once. Records with an inconclusive call do not appear. Calls of active or inactive are those of the source. Unless noted, calls come from the whole dose curve; as a rule, active = well fitted curve in either direction with a large enough effect (not every such curve was filed as active); inconclusive = small, poorly fitted or top-dose-only effect, or another doubt; inactive = flat fitted curve, though single readings scatter.

How the values were obtained:
[1] = AP1 Signaling Pathway (AID 357); conditions: ME-180 AP-1-bla reporter, EGF-induced, beta-lactamase ratio, 5 h;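 note: ME-180 reporter cells stimulated with EGF at its EC50 level; % is set by controls: 0 for no effect and ±100 for the full control effect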
In short: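 Titration-series screen for positive or negative modulators of EC50 EGF-induced signaling in ME-180 cells carrying an AP-1-driven beta-lactamase reporter. After 5 hours at 37 degrees Celsius, CCF4 460nm/530nm emission ratio gave %Activity; AC50 values derived.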

[2] = target: Cytochrome P450 1A2 (Homo sapiens) (UniProt P05177); assay: p450-cyp1a2 (AID 410; calls by dose curve; note: potency is the fitted concentration of half-maximal effect;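 for activity change, negative = inhibition: -100% = full effect of reference inhibitor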); conditions: recombinant CYP1A2, luciferin-ME demethylation, luminescence; series mostly up to 57 µM
Chain of Cytochrome P450 1A2 (Homo sapiens) (P05177 whole entry, looked up): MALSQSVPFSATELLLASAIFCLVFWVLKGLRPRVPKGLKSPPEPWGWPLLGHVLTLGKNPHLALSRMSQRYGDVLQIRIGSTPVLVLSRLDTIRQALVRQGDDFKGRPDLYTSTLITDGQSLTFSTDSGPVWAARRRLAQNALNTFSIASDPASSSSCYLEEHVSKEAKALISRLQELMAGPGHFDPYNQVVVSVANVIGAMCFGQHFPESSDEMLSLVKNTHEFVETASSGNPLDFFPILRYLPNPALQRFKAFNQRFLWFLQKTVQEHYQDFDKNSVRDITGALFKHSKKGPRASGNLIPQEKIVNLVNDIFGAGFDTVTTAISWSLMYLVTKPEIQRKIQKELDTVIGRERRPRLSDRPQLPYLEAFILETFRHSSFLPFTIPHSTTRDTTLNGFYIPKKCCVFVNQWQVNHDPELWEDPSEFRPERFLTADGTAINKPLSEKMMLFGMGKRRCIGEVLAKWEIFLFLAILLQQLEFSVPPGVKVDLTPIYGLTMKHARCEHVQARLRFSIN
In short: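 20nM CYP1A2, 100uM Luciferin-ME (=Km), 100mM KPO4; cpd 10 min RT; +NADPH regen, 60 min RT; stop/detect 20 min; luminescence. Normalized to furafylline 57 uM = full inhibition.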

[3] = NFAT Signaling Pathway (AID 444); conditions: Jurkat NFAT-bla M1, carbachol, beta-lactamase ratio, 5 h; at 38 µM (top of the series) unless noted;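 note: carbachol stimulus at about its EC50 of 1 µM final; % is set by controls: 0 for no effect and ±100 for the full control effect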
In short: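 Jurkat cells carrying an NFAT-driven β-lactamase reporter and co-transfected muscarinic M1 receptor were treated with compound plus carbachol (1 uM final, an EC50 level) for 5 h at 37 °C. CCF4 loading followed for 1 h at RT; 460/530 nm ratio gave %activity.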

[4] = Stat Signaling Pathway (AID 446); conditions: ME-180 (cervical carcinoma) SIE beta-lactamase reporter, IL-6 stimulated, 5 h;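 note: ME-180 cervical cancer cells given 40 pM IL-6 alongside compound; SIE-controlled beta-lactamase reporter measured as 460/530 nm FRET emission ratio; % is set by controls: 0 for no effect and ±100 for the full control effect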
In short: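 Normalization used AC90 stimulation (300 pM IL-6) and AC90 inhibition (125 nM pan-JAK inhibitor at 40 pM IL-6). The underlying signal is SIE-driven beta-lactamase in ME-180 cells after 5 h IL-6 exposure with compound.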

[5] = target: Mitogen-activated protein kinase 10 (Mus musculus) (UniProt Q61831); assay: JNK3 AlphaScreen Assay (AID 530); conditions: JNK3 lysate, c-Jun phosphorylation; series mostly up to 57.1 µM;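 note: kinase came from lysate of stimulated human HepG2 cells; signal reports phosphorylation of biotinylated GST-cJun 1-79 at Ser73 with 10 µM ATP; % is set by controls: 0 for no effect and ±100 for the full control effect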
In short: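 Biotinylated GST-cJun(1-79) served as substrate for JNK3 in HepG2 lysates stimulated with IL-1beta and TNF-alpha. ATP was 10 uM final, pH 7.6. Ser73 phosphorylation was quantified by AlphaScreen (680 nm excitation).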

[6] = target: Glucocorticoid receptor (Homo sapiens) (UniProt P04150); assay: GR-GFP Redistribution (AID 450;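 active = compounds whose dose series gives a full or clear partial fitted curve of increased nuclear translocation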; note: potency is the fitted concentration of half-maximal effect); conditions: U2OS GR-GFP nuclear translocation, laser cytometry, 2 h
Chain of Glucocorticoid receptor (Homo sapiens) (P04150 whole entry, looked up, the tested form may be a part): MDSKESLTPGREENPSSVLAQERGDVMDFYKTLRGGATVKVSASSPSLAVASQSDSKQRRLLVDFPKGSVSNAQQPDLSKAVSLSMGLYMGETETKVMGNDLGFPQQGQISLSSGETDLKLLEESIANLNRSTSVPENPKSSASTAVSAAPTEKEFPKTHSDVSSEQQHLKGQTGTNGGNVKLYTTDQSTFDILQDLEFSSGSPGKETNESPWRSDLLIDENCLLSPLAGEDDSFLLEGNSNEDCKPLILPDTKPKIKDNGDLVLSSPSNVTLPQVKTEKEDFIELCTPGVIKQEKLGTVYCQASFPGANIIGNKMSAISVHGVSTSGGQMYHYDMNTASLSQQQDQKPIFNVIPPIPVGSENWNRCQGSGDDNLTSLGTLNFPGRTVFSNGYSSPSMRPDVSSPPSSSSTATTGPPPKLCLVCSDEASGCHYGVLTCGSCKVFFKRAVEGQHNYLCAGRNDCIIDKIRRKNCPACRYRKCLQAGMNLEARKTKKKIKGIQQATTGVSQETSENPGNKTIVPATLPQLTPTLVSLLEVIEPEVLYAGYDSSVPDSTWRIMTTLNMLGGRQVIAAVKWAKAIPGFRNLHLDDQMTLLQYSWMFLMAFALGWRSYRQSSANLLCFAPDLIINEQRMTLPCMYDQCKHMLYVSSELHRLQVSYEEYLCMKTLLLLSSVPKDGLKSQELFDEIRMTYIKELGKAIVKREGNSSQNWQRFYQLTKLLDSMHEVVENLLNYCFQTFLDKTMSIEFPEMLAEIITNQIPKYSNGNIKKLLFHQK

[7] = target: Glucocorticoid receptor (Homo sapiens) (UniProt P04150); assay: GR-EFC Redistribution (AID 451; calls by dose curve; note: potency is the fitted concentration of half-maximal effect); conditions: CHO-K1 GR-EFC translocation, beta-gal luminescence, 2 h
In short: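 CHO-K1 cells stably expressing nuclear-localized β-gal enzyme acceptor and GR fused C-terminally to the enzyme donor fragment; ligand-driven nuclear translocation restores β-gal by complementation. Compounds titrated up to 46 uM final, 2 h at 37 °C; luminescence read.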

[8] = Cell Viability - BJ (AID 421; calls by dose curve;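 note: potency is the fitted concentration of half-maximal effect; cells exposed to compound for 40 hours at 37 °C before readout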); conditions: BJ fibroblast viability, qHTS
In short: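 Normal human BJ foreskin fibroblasts, 1500/well in complete medium, treated 40 hr at 37 °C. Cellular ATP by CellTiter-Glo luminescence; normalized to DMSO and 100 uM tamoxifen, AC50 from Hill fit.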

[9] = Cell Viability - Jurkat (AID 426;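 active = dose-dependent loss of cell ATP signal giving a full or clear fitted curve, ranked by lower potency value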; note: potency is the fitted concentration of half-maximal effect); conditions: qHTS
In short: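 Luminescent ATP read-out (CellTiter-Glo, 20 min at room temperature) after 40 hr compound exposure at 37 °C of Jurkat E6-1 cells, 5000/well. Decreased ATP taken as cytotoxicity; AC50 from standard Hill equation.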

[10] = Cell Viability - Hek293 (AID 427;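 active = compounds whose dose-response curve shows a full or clear partial loss of cell viability, called from curve shape rather than a numeric limit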;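 note: potency is the fitted concentration of half-maximal effect; cells exposed to compound for 40 hours at 37 °C before reading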); conditions: qHTS
In short: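 HEK293 cells in complete medium were exposed to compound for 40 hr at 37 °C, then cellular ATP was read by CellTiter-Glo luminescence. Data were normalized to DMSO (basal) and 100 uM tamoxifen (100% inhibition), and AC50 came from Hill fits.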

[11] = Cell Viability - HepG2 (AID 433; calls by dose curve;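 note: potency is the fitted concentration of half-maximal effect; potency for ATP loss meaning cytotoxicity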); conditions: qHTS
In short: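 HepG2 cells, 1500 per well, treated 40 hr at 37 °C in complete medium; viability from intracellular ATP by CellTiter-Glo luminescence. Normalized to DMSO and 100 uM tamoxifen; AC50 from Hill fit of qHTS concentration-response.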

[12] = Cell Viability - MRC5 (AID 434; calls by dose curve;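 note: potency is the fitted concentration of half-maximal effect; potency reflects cytotoxicity seen as loss of intracellular ATP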); conditions: MRC5 lung fibroblast viability, qHTS
In short: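 Decrease in intracellular ATP, quantified by luciferase light output, reflects compound toxicity toward MRC5 cells exposed for 40 hr in complete culture medium. Concentration-response curves, scaled between DMSO and 100 uM tamoxifen, gave AC50 values.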

[13] = Cell Viability - SK-N-SH (AID 435; calls by dose curve; note: potency is the fitted concentration of half-maximal effect); conditions: SK-N-SH neuroblastoma cell viability qHTS
In short: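 SK-N-SH neuroblastoma cells (1500/well) treated 40 h at 37 °C in complete medium; viability read as cellular ATP by CellTiter-Glo luminescence. Normalized to DMSO and 100 uM tamoxifen; AC50 from Hill fits of qHTS concentration-response.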

[14] = Cell Viability - N2a (AID 540; active = well fitted curve in the direction sought with a large enough effect; an effect the other way counts as inactive or inconclusive; note: nearly all actives have a fitted effect of over 45% in size; note: potency is the fitted concentration of half-maximal effect;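 for activity change, negative = cytotoxicity: plate controls were DMSO alone for no effect and tamoxifen control for full effect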); conditions: N2a mouse neuroblastoma cell viability; activity change, negative = cytotoxicity: at 92.2 µM (top of the series)
In short: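 N2a mouse neuroblastoma, 1500 cells/well, 5 hr settle; compound 40 hr, 37 °C; CellTiter-Glo 20 min RT; luminescence; Hill-fit AC50.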

[15] = Cell Viability - NIH 3T3 (AID 541; active = well fitted curve in the direction sought with a large enough effect; an effect the other way counts as inactive or inconclusive;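 note: plate controls were DMSO alone for no effect and tamoxifen positive control for full effect; nearly all actives have a fitted effect of over 25% in size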); conditions: NIH 3T3 cell viability, qHTS; activity change, negative = cytotoxicity: at 92.2 µM (top of the series)
In short: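 qHTS format; 40 hr compound exposure, 37 °C; CellTiter-Glo luminescence (cellular ATP) read-out after 20 min at RT. Decrease in ATP = cytotoxicity; AC50 from standard Hill fit.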

[16] = Cell Viability - HUV-EC-C (AID 542; active = well fitted curve in the direction sought with a large enough effect; an effect the other way counts as inactive or inconclusive; note: % is set by controls: 0 for no effect and ±100 for the full control effect; nearly all actives have a fitted effect of over 35% in size); conditions: HUV-EC-C endothelial cell viability, qHTS; series mostly up to 92.2 µM
In short: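 Luminescent ATP read-out (CellTiter-Glo, 20 min room temperature) after 40 hr compound treatment of HUV-EC-C cells at 37 °C. Concentration-response data fitted with the standard Hill equation to give AC50; tamoxifen and doxorubicin served as positive controls.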

[17] = Cell Viability - H-4-II-E (AID 543; active = well fitted curve in the direction sought with a large enough effect; an effect the other way counts as inactive or inconclusive; note: nearly all actives have a fitted effect of over 35% in size; note: potency is the fitted concentration of half-maximal effect); conditions: H-4-II-E rat hepatoma viability; series mostly up to 92.2 µM
In short: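 qHTS, rat hepatoma H-4-II-E, 1500 cells/well; 40 hr compound exposure, 37 °C; CellTiter-Glo ATP luminescence after 20 min RT; AC50 by standard Hill fit.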

[18] = Cell Viability - SH-SY5Y (AID 544; active = well fitted curve in the direction sought with a large enough effect; an effect the other way counts as inactive or inconclusive; note: nearly all actives have a fitted effect of over 55% in size; note: potency is the fitted concentration of half-maximal effect;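 for viability change, negative = cytotoxic: 0% = DMSO alone and -100% = 100 µM tamoxifen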); conditions: SH-SY5Y neuroblastoma cell viability; viability change, negative = cytotoxic: at 92.2 µM (top of the series)
In short: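 SH-SY5Y, 1500 cells/well, 5 hr pre-incubation 37 °C; cpd 40 hr 37 °C; CellTiter-Glo 20 min RT; luminescence (ATP) read. qHTS concentration-response, Hill fit → AC50. Tamoxifen, doxorubicin as positive controls.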

[19] = Cell Viability - Renal Proximal Tubule (AID 545; active = well fitted curve in the direction sought with a large enough effect; an effect the other way counts as inactive or inconclusive;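 note: 0% = DMSO only and -100% = 100 µM tamoxifen; nearly all actives have a fitted effect of over 40% in size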); conditions: renal proximal tubule cells viability, primary cells of rat origin; activity change, negative = cytotoxicity: at 91.7 µM (top of the series)
In short: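 Rat renal proximal tubule primary cells, 1000/well, exposed to compounds for 40 hr at 37 °C in complete medium; cellular ATP read by CellTiter-Glo luminescence. AC50 from concentration-response fitted with standard Hill equation.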

NO
inactive: activity change, negative = inhibition ([1]; at 38 µM (top of the series)) 6.61% | Potency [2] | activity change, negative = inhibition [3] -5.23% | activity, negative = inhibition ([4]; at 38 µM (top of the series)) 11.6% | Potency [5]

CCCSc1ccc2nc(NC(=O)OC)[nH]c2c1
active: Potency [2] 0.398 µM
inactive: activity change, negative = inhibition ([1]; at 17.2 µM (top of the series)) 11.3% and 5.12% | activity, negative = inhibition ([4]; at 17.2 µM (top of the series)) -7.64% and -2.74% | Potency [6] > 20.6 µM | Potency [7] > 20.6 µM | Potency [5]

Cc1ccc(C(=O)c2ccc(CC(=O)O)n2C)cc1
inactive: activity change, negative = inhibition ([1]; at 17.2 µM (top of the series)) 6.83% | Potency [2] | activity change, negative = inhibition [3] -1.3% [at 17.2 µM] | activity, negative = inhibition ([4]; at 17.2 µM (top of the series)) -8.7% | Potency [5]

NC[C@@H]1O[C@H](C23CC4CC(CC(C4)C2)C3)Cc2c1ccc(O)c2O
inactive: activity change, negative = inhibition ([1]; at 38 µM (top of the series)) -6.97% | Potency [2] | activity, negative = inhibition ([4]; at 38 µM (top of the series)) 0.327% | Potency [6] > 46 µM | Potency [7] > 46 µM | Potency [5]

Nc1nc(Cl)nc2c1ncn2[C@@H]1O[C@H](CO)[C@@H](O)[C@H]1O
inactive: activity change, negative = inhibition ([1]; at 17.2 µM (top of the series)) 0.568% | activity change, negative = inhibition [3] 22.4% [at 17.2 µM] | activity, negative = inhibition ([4]; at 17.2 µM (top of the series)) 24.3% | Potency [6] > 20.6 µM

OC[C@H]1O[C@@H](n2cnc3c(NC4CCCC4)ncnc32)[C@H](O)[C@@H]1O
inactive: activity change, negative = inhibition ([1]; at 17.2 µM (top of the series)) 4.32% | activity change, negative = inhibition [3] 7.15% [at 17.2 µM] | activity, negative = inhibition ([4]; at 17.2 µM (top of the series)) 15.8% | Potency [6] > 20.6 µM

COc1cc(OC)c(/C=C2/C(=O)Nc3ccccc32)c(OC)c1
active: Potency [2] 0.501 µM
inactive: activity change, negative = inhibition ([1]; at 38 µM (top of the series)) -28.2% | activity change, negative = inhibition [3] -8.19% | Potency [6] > 46 µM | Potency [7] > 46 µM | Potency [5]

COc1ccccc1N1CCN(CCCCNS(=O)(=O)c2cccc3c(N(C)C)cccc23)CC1
inactive: activity change, negative = inhibition ([1]; at 38 µM (top of the series)) 1.98% | Potency [2] | activity, negative = inhibition ([4]; at 38 µM (top of the series)) -7.18% | Potency [6] > 46 µM | Potency [7] > 46 µM

C[N+](C)(CCCCCC[N+](C)(C)CCCN1C(=O)c2cccc3cccc(c23)C1=O)CCCN1C(=O)c2cccc3cccc(c23)C1=O
inactive: activity change, negative = inhibition ([1]; at 38 µM (top of the series)) 14% | Potency [2] | activity, negative = inhibition ([4]; at 38 µM (top of the series)) 0.109% | Potency [6] > 46 µM | Potency [7] > 46 µM | Potency [5]

O=C(O)/C=C\C(=O)O
inactive: Potency [8] > 92 µM | Potency [9] > 92 µM | Potency [10] > 92 µM | Potency [11] > 92 µM | Potency [12] > 92 µM | Potency [13] > 92 µM | Potency [5] | Potency [14] | Potency [15] | Potency [16] | Potency [17] | Potency [18] | activity change, negative = cytotoxicity [19] -6.17%

O=C(O)c1cc(=O)c2ccccc2[nH]1
inactive: activity change, negative = inhibition ([1]; at 38 µM (top of the series)) 5.32% | activity change, negative = inhibition [3] 13.2% | Potency [6] > 46 µM | Potency [7] > 46 µM | Potency [5]

CCCCCCCC/C=C\CCCCCCCC(=O)NCCO
inactive: activity change, negative = inhibition [3] -20.4% | Potency [6] > 46 µM | Potency [7] > 46 µM | Potency [5]

NCCO
inactive: Potency [8] > 92 µM | Potency [9] > 92 µM | Potency [10] > 92 µM | Potency [11] > 92 µM | Potency [12] > 92 µM | Potency [13] > 92 µM | Potency [14] | Potency [15] | Potency [16] | Potency [17] | activity change, negative = cytotoxicity [19] -3.73%

CN1[C@@H](CC(=O)c2ccccc2)CCC[C@H]1C[C@H](O)c1ccccc1
inactive: activity change, negative = inhibition ([1]; at 17.2 µM (top of the series)) 1.25% | activity, negative = inhibition ([4]; at 17.2 µM (top of the series)) 5.71%

N#C/C(=C\c1c[nH]c2ccccc12)C(=O)c1ccc(O)c(O)c1
inactive: activity change, negative = inhibition [3] 0.356% | activity, negative = inhibition ([4]; at 38 µM (top of the series)) -11% | Potency [6] > 46 µM | Potency [7] > 46 µM
active: Potency [2] 1.26 µM

O=C1CN(/N=C/c2ccc([N+](=O)[O-])o2)C(=O)N1
inactive: Potency [8] > 92 µM | Potency [12] > 92 µM | Potency [5] | Potency [16]
active: Potency [9] 7.84 µM | Potency [14] 31.6 µM | activity change, negative = cytotoxicity [15] -97.7%

O=c1cc(-c2ccccc2)oc2ccccc12
inactive: Potency [8] > 92 µM | Potency [9] > 92 µM | Potency [10] > 92 µM | Potency [11] > 92 µM | Potency [12] > 92 µM | Potency [13] > 92 µM | Potency [5] | Potency [14] | Potency [16] | Potency [18]

CCCOC(=O)c1ccc(O)cc1
inactive: Potency [8] > 92 µM | Potency [9] > 92 µM | Potency [10] > 92 µM | Potency [11] > 92 µM | Potency [12] > 92 µM | Potency [13] > 92 µM | Potency [5] | Potency [14] | Potency [15] | Potency [16] | Potency [17] | Potency [18] | activity change, negative = cytotoxicity [19] -13.5% and -15.2%

C#C[C@]1(O)CC[C@H]2[C@@H]3CCc4cc(O)ccc4[C@H]3CC[C@@]21C
inactive: Potency [8] > 92 µM | Potency [10] > 92 µM | Potency [11] > 92 µM | Potency [13] 25.5 µM | Potency [5] | Potency [14] | Potency [15]
active: Potency [17] 20 µM | Potency [18] 31.6 µM
